TDP-43 yeast inh – rescues yeast growth from TDP-43 toxicity | TDP-43 expressing yeast growth rescue, BacTiter-Glo, 24 h | Potency, µM (top dose mostly 46.1 µM), inactives show at the highest dose growth rescue (activation), hits mostly activators | 410,000 compounds, 1.8% hits; further: % of control where 0% means no effect; nearly all actives have a fitted effect of over 50% in size
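Yeast cells expressing TDP-43 under galactose induction are exposed to compounds for 24 hr at 30 deg C. BacTiter-Glo luminescence measures growth, so protective compounds score as activators.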
aSyn yeast inh – inhibitors of alpha-synuclein toxicity in yeast; 370,000 compounds, 0.14% hits; Potency, µM (highest dose often 46.1 µM), for the others: top-dose growth rescue (activation), usual class: activators; Yeast expressing alpha-synuclein, growth rescue, BacTiter-Glo, 24 h; further: % of control where 0% means no effect; nearly all actives have a fitted effect of over 65% in size
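Galactose-induced alpha-syn yeast (OD600=0.02, raffinose-pregrown) + pinned cpd, 24 hr, 30 deg C; growth by BacTiter-Glo luminescence. Growth restoration scores as activation.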
Mito fusion act – inhibitors of mitochondrial division or activators of mitochondrial fusion; S. cerevisiae fusion-defective mutant growth rescue, CellTiterGlo 48 h; 320,000 compounds, 0.23% hits; Potency, µM (doses to about 46.1 µM), for the others: at the top dose growth rescue (activation), actives largely listed as activators; further: % of control where 0% means no effect; nearly all actives have a fitted effect of over 45% in size
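Growth-rescue viability read-out: after 48 h at the non-permissive 37C in glycerol/ethanol YPEG, yeast mitochondrial fusion mutants are measured by CellTiterGlo luminescence; compounds (23 nl pinned per well) restoring growth score as division inhibitors or fusion activators.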
FUS suppressor – FUS proteinopathy suppression in yeast; Potency, µM (series often up to 76.6 µM), usual class: activators; S. cerevisiae FUS-expressing, growth rescue, OD600, 24 h; 390,000 compounds, 0.24% hits; AID 1347120;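 further: plate controls were DMSO vehicle for no effect and reference control for full effect; nearly all actives have a fitted effect of over 55% in size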
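Read-out: OD at 600 nm after 24hr at 30C, reporting rescue of FUS-induced yeast toxicity. Cells at OD 0.005 in galactose (2%) minimal medium; compounds tested in a dilution series; CP55940 titration from 92uM final as control.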
Abeta rescue – A-beta toxicity reversal in yeast; yeast expressing A-beta42, growth rescue, OD600, 48 h; response scale: 0% DMSO, 100% iron-clioquinol control; Potency, µM (titrated, usually from 46.1 µM), most hits filed as activators; 410,000 compounds, 0.063% hits; AID 1347071; further: nearly all actives have a fitted effect of over 55% in size
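Yeast growth medium received pinned compounds, then yeast cells expressing toxic A-beta were added; plates incubated at 30 C for 48 hr. Growth read as absorbance at 600 nm, normalized to DMSO and equimolar FeCl3 plus clioquinol controls.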
Active calls of the source: *; i = inactive; ? = inconclusive; . = no result given; ! = not confirmed by another sample; [ ] = another dose, or the depositor's remark. An excerpt weighted towards active compounds, which were near 2.2% of everything screened. The call rests on the fitted dose curve; in most records, active means well fitted curve in the direction sought with a large enough effect; inconclusive means small, poorly fitted or top-dose-only effect, or another doubt; inactive means no such curve, though single readings can be large; an effect the other way counts as inactive or inconclusive. Potency means the concentration at half of the fitted maximal effect.

SMILES | TDP-43 yeast inh | aSyn yeast inh | Mito fusion act | FUS suppressor | Abeta rescue
Clc1ccc(-c2nc3ccc(Br)cn3c2Cc2ccsc2)cc1 | 35.5µM* | -17.3% | . | i | i
CCOc1ccc(CNC(=O)c2ccc(Sc3ccc(Cl)cc3)c(NC(C)=O)c2)cc1 | 15.8µM*! | -0.6% | 20.5% | ? | i
O=C(c1ccc(-c2ccc(Cl)cc2Cl)o1)N1CCOCC1 | 17.8µM* | 5.1% | 3.5% | i | i
Cc1cccc(CCNC(=O)c2ccc(Sc3ccccc3Cl)c([N+](=O)[O-])c2)c1 | . | . | . | i | .
CSc1nc(=O)[nH]c2nc[nH]c12 | . | 0.3% | . | . | .
COc1ccc(N2CC(NC(=O)Cc3cccs3)CC2=O)cc1 (configuration not stated) | -1.2% | . | . | i | i
CC(C)(C)OC(=O)C1[C@H](O)C=CC[C@H]1S(=O)c1ccccc1 (some centres not stated) | . | . | . | i | .
Cc1cc(C)c(S(=O)(=O)ON2C(=O)c3ccccc3C2=O)cc1C | ? | -69.6% | -0.8% | . | i
O=C1c2cccnc2C(=O)N1Cc1ccccc1 | 15.9% | -0.9% | -3.5% | i | i
Cc1cccc(-n2nnnc2S(C)(=O)=O)c1 | 17.8µM* | . | -10.2% | i | i
COc1ccc(-c2nc(N3CCN(S(=O)(=O)c4ccc(C)cc4)CC3)c3ccccc3n2)cc1 | . | 2.8% | . | . | .
O=C(/C=C/c1cccc([N+](=O)[O-])c1)c1ccc([N+](=O)[O-])o1 | -91.1% | -77.3% | . | i | i
COc1cc(C(O)c2nc(-c3cc4ccccc4o3)cs2)ccc1F (configuration not stated) | 17.2% | -16.9% | . | i | ?
O=C(O)Cn1cc(C(=O)c2cccs2)c2ccccc21 | -15.6% | 6.6% | 1.8% | i | i
CCOc1ccccc1CNC(=O)CN1C(=O)C2CCCCN2c2ccc(C(=O)N(C)C)cc21 (configuration not stated) | 14.0%[9.22 µM] | . | . | i | i
CCCCNc1nc2c(c(=O)n(C)c(=O)n2C)n1CC(O)COc1ccccc1C (configuration not stated) | 0.9% | . | . | i | i
CCOC(=O)CN1C(=O)S/C(=C/c2cc(C)n(C)c2C)C1=O | ? | 14.0% | . | i | i
CCc1nnc(NC(=O)c2nc(S(=O)(=O)Cc3cccc(C)c3)ncc2Cl)s1 | 11.2µM* | 16.6% | -29.9% | i | i
Cc1ccc(Sc2ccc(N)cc2C#N)cc1 | 22.4µM* | 13.1% | . | . | i
O=[N+]([O-])c1ccccc1/C=C1\C=Cc2ccccc21 | . | -28.7% | . | . | .
Cc1cccc(N2CC(C(=O)Nc3nnc(SCc4ccccn4)s3)CC2=O)c1 (configuration not stated) | -1.1% | 3.1% | -1.4% | 17.8µM* | i
CC(C)c1ccc(NC(=O)COc2ccccc2)cc1 | 10µM* | -6.6% | -4.4% | i | i
CCn1c(NC(=O)c2ccccc2)nc2ccccc21 | ? | 3.4% | 2.1% | i | i
COc1ccc(/C=C2\CCc3ccccc3C2=O)cc1O | 14.1µM* | -12.8% | -1.5% | i | i
Cc1cc2c(cc1S(=O)(=O)NCc1ccc(F)cc1)OCC(=O)N2 | 2.6%[9.22 µM] | . | . | i | i
SMILES | TDP-43 yeast inh | aSyn yeast inh | Mito fusion act | FUS suppressor | Abeta rescue
O=C(CSc1nnc(COc2ccccc2)n1-c1ccccc1)Nc1ccc(S(=O)(=O)Nc2nccs2)cc1 | . | . | . | 20µM* | .
COCCN1C(=O)C(=O)/C(=C(/O)c2ccc(S(=O)(=O)N3CCOCC3)cc2)C1c1cccc(OC)c1 (configuration not stated) | -8.0% | -7.2% | -7.7% | 5.01µM* | i
Cc1ccc(C(=O)c2cn(Cc3ccccc3)c3nc(C)ccc3c2=O)cc1 | 11.2µM* | . | . | i | i
Oc1c(Br)cc(Br)cc1CNc1cccc2cccnc12 | 17.8µM* | ? | 9.8% | i | i
CCOc1ccccc1NC(=O)C(=O)NCCc1sc(-c2cccc(F)c2)nc1C | 10.2% | . | . | i | i
c1ccc2c(c1)OCC(c1nn3c(Cn4nnc5ccccc54)nnc3s1)O2 (configuration not stated) | -3.3% | -2.8% | 2.9% | 31.6µM* | i
Brc1c(CSc2nc3ccccc3o2)nc2ncccn12 | 12.6µM* | 8.6% | 3.4% | i | i
Fc1ccccc1CSc1nnc(-c2ccccc2)o1 | 11.2µM* | 0.0% | 25.7% | i | i
Nc1ncnc2c1ncn2[C@@H]1O[C@H](COP(=O)(O)OP(=O)(O)OP(=O)(O)OP(=O)(O)OC[C@@H]2O[C@H](n3cnc4c(N)ncnc43)[C@@H](O)[C@H]2O)[C@@H](O)[C@H]1O | . | 7.31µM* | ? | . | .
C=CCN=c1scc(-c2ccccc2)n1/N=C/c1ccccn1 | 22.4µM*! | -20.8% | 20.8% | i | ?
CCOC(=O)N(O)c1ccc(C=Cc2ccccc2)cc1 | 14.1µM* | -1.7% | . | . | i
COc1ccc(C(=O)c2cn(Cc3ccccc3F)c3ccc(F)cc3c2=O)cc1 | ? | . | . | i | i
CCCCCCC(=O)Nc1ccc(C(=O)N/N=C/c2cccnc2)cc1 | -5.9% | -1.4% | 3.1% | 28.2µM* | i
CC1C2CCC(C2)C1OC(=O)c1ccccc1C(=O)O (configuration not stated) | 5.0% | 12.5% | . | i | i
Cc1ccccc1N(C)S(=O)(=O)c1nnc(NC(=O)c2ccccc2F)s1 | 12.6µM* | 3.4% | 5.62µM* | i | i
N#CCC(=O)N1CC2(CC(c3cccc(NC(=O)COc4ccc(Cl)cc4)c3)=NO2)C[C@@H]1C(N)=O (some centres not stated) | 1.1% | 1.7% | 17.6% | i | i
C/C(=N\Nc1nc2c(s1)CCCC2)c1ccccc1 | 20µM* | 7.1% | -10.2% | ? | i
C=CCC[C@H](Cc1ccc(F)cc1)C(=O)OC[C@@H]1CCCN1C(=O)[C@@H](CC=C)CC(=O)NCCO | 12.6% | 1.4% | . | i | i
CCOc1ccc(NS(=O)(=O)c2ccc(NS(=O)(=O)c3ccc(SC)cc3)cc2)cc1 | -4.2% | 0.2% | 10.8% | 28.2µM* | i
CCOC(=O)[C@@H]1[C@H]2COc3ccccc3[C@@H]2N2C(=O)N(c3ccc(Cl)cc3)C(=O)[C@@]12C | 0.0% | 2.7% | 9.1% | i | i
Cc1cc(C)cc(N2C(=O)CC(Sc3ccccc3C(=O)O)C2=O)c1 (configuration not stated) | 22.4µM* | -75.4% | -14.6% | i | i
CCCCC/C=C/C1=CC(=O)C[C@H](c2ccc(OC)c(OC)c2)C1 | 35.5µM* | ? | 6.3% | ? | i
CCCc1ccc(OCC(=O)Nc2sc3c(c2C(=O)OCC)CCC(C(C)(C)C)C3)cc1 (configuration not stated) | 24.2% | . | . | i | i
C=C(c1nc2ccccc2s1)C1Cc2cccc3c2N(CCC3)C1 (configuration not stated) | . | -78.2% | . | . | .
CCN(CC)c1ccc2c(Cl)c(Br)c(=O)oc2c1 | 20µM* | 17.6% | -13.7% | i | i
Cc1ccc2[nH]cc(C(c3ccccc3)c3ccc(C)s3)c2c1 (configuration not stated) | 20.4% | . | . | i | i
O=C(/C=C/c1ccc(O)cc1)c1ccc(O)cc1O | 0.0% | -38.6% | 16.4µM*! | i | i

Source: PubChem BioAssay (National Center for Advancing Translational Sciences (NCATS))
